Laboratory results taken from PubChem BioAssay (Tox21).
Results filed as inconclusive are left out. The source made the active and inactive calls. Unless noted, calls come from the whole dose curve; as a rule, active = well fitted curve in the direction sought with a large enough effect in the repeat runs; inconclusive = weak or mixed curves; inactive = no such curve, though single readings can be large; an effect the other way counts as inactive or inconclusive.

Legend:
[1] = qHTS assay to identify small molecule antagonists of the retinoid acid receptor (RAR) signaling pathway - cell viability counter screen (AID 1159551); note: nearly all actives have a fitted effect of over 35% in size; note: potency is the fitted concentration of half-maximal effect
In short: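 ATP-based viability, C3RL4 cells, 6 h at 37 C with 1 uM final retinol co-added after compound; luminescence read 30 min post CellTiter-Glo, RT.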

[2] = qHTS assay to identify small molecule agonists of the retinoic acid receptor (RAR) signaling pathway (AID 1159553)
In short: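 Quantitative high-throughput format: the Tox21 10K library was tested on C3RL4 RARE-luciferase cells for 6 hr at 37 C and 5% CO2, with luminescence measured after a 30 min room-temperature reagent step.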

[3] = qHTS assay to identify small molecule antagonists of the estrogen related receptor (ERR) signaling pathway - cell viability counter screen (AID 1224818);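 note: series mostly up to about 46 µM; viability measured after 17.5 h of compound exposure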
In short: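 Quantitative high-throughput viability counter screen in ERR cells. Compounds (DMSO) incubated 17.5 h at 37 C; read-out was CellTiter-Fluor fluorescence.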

[4] = qHTS assay to identify small molecule antagonists of the estrogen related receptor (ERR) signaling pathway (AID 1224819; note: series mostly up to about 46 µM; nearly all actives have a fitted effect of over 50% in size)
In short: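 ERR reporter cell line (NTP) plated at 2,000 cells/well, settled 6 h at 37C/5% CO2, then exposed to LOPAC compounds for 18 h at 37C. One-Glo luciferase luminescence read after 30 min at room temperature.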

[5] = qHTS assay to identify small molecule agonists of the estrogen related receptor (ERR) signaling pathway (AID 1224820)
In short: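 After 6 h plating (2,000 cells/well) and 18 h compound treatment at 37 C, ERR cells were lysed with One-Glo and luminescence read after 30 min at room temperature.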

[6] = tested on: estrogen-related receptor alpha (ERRalpha) with PGC-1alpha coactivator, human; test: qHTS assay to identify small molecule antagonists of the estrogen related receptor signaling pathway with the pleiotropic PPARgamma coactivator (PGC) (AID 1224821; calls by dose curve;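 note: series mostly up to about 46 µM; lower luminescence signal means antagonism of PGC/ERR signalling; nearly all actives have a fitted effect of over 50% in size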)
In short: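 Luminescence from One-Glo luciferase reagent (30 min, room temperature) measured after 18 h compound treatment at 37 °C. Cells carry the PGC/ERR reporter and were seeded 6 h prior to dosing.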

[7] = qHTS assay to identify small molecule antagonists of the estrogen related receptor signaling pathway with the pleiotropic PPARgamma coactivator (PGC) cell viability counter screen (AID 1224822; note: series mostly up to about 46 µM)
In short: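 Cytotoxicity in the PGC/ERR cell line is assessed with CellTiter-Fluor, read as fluorescence intensity 30 min after reagent addition, following 17.5 h compound treatment at 37 C.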

[8] = qHTS assay to identify small molecule agonists of the estrogen related receptor signaling pathway with the pleiotropic PPARgamma coactivator (PGC) (AID 1224823)
In short: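 Luminescence from One-Glo reagent (30 min, room temperature) was read after 18 h compound treatment at 37 C of PGC/ERR cells plated 6 h beforehand; compounds delivered in DMSO by pin tool.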

[9] = qHTS assay to identify small molecule antagonists of the estrogen related receptor (ERR) signaling pathway from Tox21 library - cell viability counter screen (AID 1224834); note: nearly all actives have a fitted effect of over 30% in size; note: potency is the fitted concentration of half-maximal effect
In short: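 Compounds in DMSO were pinned onto ERR cells that had been incubated for 6 h, and the plates were held at 37 C for 17.5 h. CellTiter-Fluor reagent was then added and fluorescence was measured after 30 min.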

[10] = biological target: Luciferin 4-monooxygenase (Photinus pyralis) (UniProt P08659); test: qHTS assay to identify small molecule inhibitors of firefly luciferase (AID 1224835); note: nearly all actives have a fitted effect of over 25% in size; note: potency is the fitted concentration of half-maximal effect
In short: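 Quantitative HTS format; KM concentrations of both substrates. Purified P. pyralis FLuc activity quantified from luminescence images.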

[11] = qHTS assay to identify small molecule agonists of the constitutive androstane receptor (CAR) signaling pathway - cell viability counter screen (AID 1224836); note: nearly all actives have a fitted effect of over 45% in size; note: potency is the fitted concentration of half-maximal effect
In short: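 Multiplexed viability check: HepG2-CYP2B6-hCAR cells, 15-point compound dosing, 0.75 uM PK11195 final, 23 h at 37 C, CellTiter-Fluor fluorescence.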

[12] = qHTS assay to identify small molecule antagonists of the constitutive androstane receptor (CAR) signaling pathway - cell viability counter screen (AID 1224837); note: nearly all actives have a fitted effect of over 45% in size; note: potency is the fitted concentration of half-maximal effect
In short: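 Cells are seeded, rested 4 hr at 37 C/5% CO2, dosed with compound (15-point series) and 50 nM CITCO, incubated a further 23 hr, and then CellTiter-Fluor reagent is added before fluorescence is read. The line is HepG2 with stable hCAR and CYP2B6-2.2kb.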

[13] = qHTS assay to identify small molecule agonists of the estrogen related receptor signaling pathway with the pleiotropic PPARgamma coactivator (PGC) from Tox21 10K library (AID 1224842); note: nearly all actives have a fitted effect of over 15% in size
In short: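 PGC/ERR reporter cells (NTP line) were seeded 2,000 per well, rested 6 h at 37 C/5% CO2, then pin-dosed with compounds in DMSO for 18 h at 37 C; luciferase read by One-Glo luminescence after 30 min at room temperature.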

[14] = biological target: Thyrotropin receptor (Homo sapiens) (UniProt P16473); test: qHTS assay to identify small molecule agonists of the thyroid stimulating hormone receptor (TSHR) signaling pathway (AID 1224843; calls by dose curve; note: nearly all actives have a fitted effect of over 45% in size)
In short: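 Compounds are titrated over 15 concentrations, in triplicate, onto TSHR-HEK293 cells seeded at 800/well. Plates sit 30 min at room temperature before cAMP-d2 and anti-cAMP cryptate are added; signal is read after a further hour.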

[15] = qHTS assay to identify small molecule agonists of the hypoxia (HIF-1) signaling pathway - cell viability counter screen (AID 1224844; calls by dose curve; note: nearly all actives have a fitted effect of over 50% in size; note: potency is the fitted concentration of half-maximal effect)
In short: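 Viability counter screen: HRE-bla ME-180 cells plated 5 hrs before compound addition, treated 17 hrs at 37C and 5% CO2, then CellTiter-Glo added after the FRET reporter read; luminescence after 30 min.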

[16] = qHTS assay to identify small molecule antagonists of the retinoic acid receptor (RAR) signaling pathway (AID 1159552; note: nearly all actives have a fitted effect of over 50% in size; note: potency is the fitted concentration of half-maximal effect)
In short: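 Using a RARE-driven luciferase construct in C3RL4 cells, retinol at 1 uM final provided the agonist stimulus while compounds were co-applied. After 6 hours at 37 C, luminescence was recorded to flag inhibitors of retinol signaling.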

[17] = biological target: Nuclear receptor subfamily 1 group I member 3 (Homo sapiens) (UniProt Q14994); test: qHTS assay to identify small molecule agonists of the constitutive androstane receptor (CAR) signaling pathway (AID 1224839); note: nearly all actives have a fitted effect of over 15% in size; note: potency is the fitted concentration of half-maximal effect
In short: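 Using human hepatoma HepG2 cells engineered with hCAR and a CYP2B6-2.2kb reporter, 15-concentration compound series were incubated 24 h alongside PK11195 at 0.75 uM final, with luminescence quantified afterwards.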

[18] = biological target: Nuclear receptor subfamily 1 group I member 3 (Homo sapiens) (UniProt Q14994); test: qHTS assay to identify small molecule antagonists of the constitutive androstane receptor (CAR) signaling pathway (AID 1224838);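 note: HepG2 cells stably expressing hCAR with CYP2B6 luciferase reporter stimulated by CITCO; nearly all actives have a fitted effect of over 40% in size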; note: potency is the fitted concentration of half-maximal effect
In short: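 Luminescence from a CYP2B6-2.2kb promoter reporter in hCAR-expressing HepG2 cells reflects CAR signaling. Cells received compounds at 15 concentrations and 50 nM CITCO (final), then incubated 24 h at 37 C/5% CO2.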

[19] = qHTS assay to identify small molecule antagonists of the estrogen related receptor signaling pathway with the pleiotropic PPARgamma coactivator (PGC) from Tox21 10K library (AID 1224841; call rule not given here; note: potency is the fitted concentration of half-maximal effect)
In short: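 Cells stably carrying the PGC/ERR reporter, seeded at 2,000 per well, received pin-transferred compounds 6 h post-plating. Exposure lasted 18 h at 37 C. Signal: One-Glo luminescence.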

[20] = qHTS assay to identify small molecule antagonists of the estrogen related receptor signaling pathway with the pleiotropic PPARgamma coactivator (PGC) from Tox21 10K library - cell viability counter screen (AID 1224840; active = well fitted cell-killing curve with a large enough effect in the repeat runs, not every such curve was filed as active; note: nearly all actives have a fitted effect of over 40% in size; note: potency is the fitted concentration of half-maximal effect)
In short: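 Cell viability is measured by CellTiter-Fluor fluorescence in PGC/ERR cells that receive compounds after a 6-hour attachment period and are then incubated 17.5 hours at 37 C.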

Measured: Potency

Luciferin 4-monooxygenase (Photinus pyralis), sequence (P08659 whole entry, looked up): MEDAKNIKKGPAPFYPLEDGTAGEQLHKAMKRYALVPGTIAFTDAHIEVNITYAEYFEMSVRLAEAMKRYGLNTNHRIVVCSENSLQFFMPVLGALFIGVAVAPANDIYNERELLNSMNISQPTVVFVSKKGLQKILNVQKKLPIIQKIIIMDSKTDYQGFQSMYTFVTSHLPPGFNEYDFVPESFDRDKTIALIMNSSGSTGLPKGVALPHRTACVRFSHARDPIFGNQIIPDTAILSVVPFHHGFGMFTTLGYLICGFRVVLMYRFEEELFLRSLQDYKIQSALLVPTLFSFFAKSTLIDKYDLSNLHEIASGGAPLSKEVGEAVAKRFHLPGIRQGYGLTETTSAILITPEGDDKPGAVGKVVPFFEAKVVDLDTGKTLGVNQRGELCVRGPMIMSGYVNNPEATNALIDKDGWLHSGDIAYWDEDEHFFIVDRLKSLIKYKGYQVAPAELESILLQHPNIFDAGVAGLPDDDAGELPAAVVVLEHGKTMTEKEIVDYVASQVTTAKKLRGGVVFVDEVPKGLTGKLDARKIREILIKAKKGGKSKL
Nuclear receptor subfamily 1 group I member 3 (Homo sapiens), sequence (Q14994 whole entry, looked up): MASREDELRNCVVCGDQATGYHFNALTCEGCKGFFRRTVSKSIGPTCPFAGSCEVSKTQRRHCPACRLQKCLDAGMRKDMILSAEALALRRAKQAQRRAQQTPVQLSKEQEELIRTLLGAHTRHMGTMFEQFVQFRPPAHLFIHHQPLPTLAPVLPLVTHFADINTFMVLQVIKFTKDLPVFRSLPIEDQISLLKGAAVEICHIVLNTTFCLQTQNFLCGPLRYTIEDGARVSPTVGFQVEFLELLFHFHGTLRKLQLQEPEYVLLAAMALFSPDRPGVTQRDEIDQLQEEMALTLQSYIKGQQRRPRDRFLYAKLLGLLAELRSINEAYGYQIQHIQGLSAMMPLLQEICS
Thyrotropin receptor (Homo sapiens), sequence (P16473 whole entry, looked up): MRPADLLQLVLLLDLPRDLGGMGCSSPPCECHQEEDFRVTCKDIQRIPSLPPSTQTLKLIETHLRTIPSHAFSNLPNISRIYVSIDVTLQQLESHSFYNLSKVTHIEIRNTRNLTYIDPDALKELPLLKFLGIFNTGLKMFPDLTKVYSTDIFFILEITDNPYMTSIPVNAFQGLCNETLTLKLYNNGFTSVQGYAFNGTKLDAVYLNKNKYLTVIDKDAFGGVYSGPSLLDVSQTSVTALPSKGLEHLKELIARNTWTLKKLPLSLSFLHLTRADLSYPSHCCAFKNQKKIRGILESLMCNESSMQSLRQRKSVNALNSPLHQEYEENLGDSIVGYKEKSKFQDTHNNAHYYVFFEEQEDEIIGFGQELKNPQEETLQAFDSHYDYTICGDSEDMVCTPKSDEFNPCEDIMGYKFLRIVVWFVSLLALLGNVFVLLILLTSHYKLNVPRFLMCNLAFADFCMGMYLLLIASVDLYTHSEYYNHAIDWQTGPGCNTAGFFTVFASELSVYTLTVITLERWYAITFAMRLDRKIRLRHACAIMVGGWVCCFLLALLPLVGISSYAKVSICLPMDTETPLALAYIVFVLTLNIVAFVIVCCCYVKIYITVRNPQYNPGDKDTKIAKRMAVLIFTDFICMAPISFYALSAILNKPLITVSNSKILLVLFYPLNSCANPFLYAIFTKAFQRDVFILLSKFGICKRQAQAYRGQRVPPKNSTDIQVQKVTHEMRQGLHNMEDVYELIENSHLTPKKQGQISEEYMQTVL

CCOCCOC(C)=O
not listed: [16] | [17] | [18] | [19] | [20]
inactive: all other assays above

[Cl][Sb]([Cl])[Cl]
inactive: [1] | [16] | [10] | [11] | [17] | [14]
active: [9] 21.7 µM

OC(Cc1ccccc1Cl)(Cn1cncn1)C1(Cl)CC1 (centres undefined)
inactive: [1] | [16] | [10] | [12] | [18] | [14] | [15]
active: [19] 54.5 µM

CSCCCN=C=S
inactive: [1] | [16] | [10] | [20] | [19] | [13] | [14]

CCc1ccccc1C
inactive: [1] | [16] | [9] | [10] | [11] | [20] | [19] | [14]

CC1(C)CC/C(=C/c2ccc(Cl)cc2)C1(O)Cn1cncn1 (centres undefined)
inactive: [1] | [2] | [3] | [7] | [10] | [18] | [17]

O=C(NC(=O)c1c(F)cccc1F)Nc1cc(Cl)c(OC(F)(F)C(F)F)c(Cl)c1
inactive: [1] | [16] | [9] | [10] | [11] | [20] | [14] | [15]
active: [17] 2.17 µM

BrCC(Br)c1ccccc1 (centres undefined)
inactive: [1] | [16] | [9] | [11] | [12] | [14] | [15]

CCOP(=O)(NC(C)C)Oc1ccc(SC)c(C)c1 (centres undefined)
inactive: [1] | [2] | [3] | [15]

S=C=Nc1cccc2ccccc12
active: [9] 67.9 µM | [11] 67.9 µM | [15] 48.5 µM
inactive: [1] | [16] | [10] | [20] | [13]

ClCCN1CCOCC1
inactive: [1] | [16] | [9] | [10] | [11] | [12] | [19] | [13] | [14] | [15]

O=C(Cl)c1ccc(Cl)cc1
inactive: [1] | [16] | [9] | [10] | [11] | [20] | [14] | [15]

CC(=O)/C=C/c1ccc2c(c1)OCO2
active: [10] 45 µM
inactive: [1] | [16] | [11] | [18] | [17] | [13] | [15]

O=c1ssc(Cl)c1Cl
active: [1] 68.6 µM | [16] 61.1 µM | [10] 17.8 µM | [11] 61.1 µM | [12] 54.5 µM | [18] 54.5 µM
inactive: [17]

CN(CCCC(O)c1cccnc1)N=O (centres undefined)
inactive: [1] | [16] | [9] | [10] | [11] | [20] | [14] | [15]

NC(=O)CCl
inactive: [1] | [16] | [10] | [11] | [12] | [17] | [20] | [14]

COc1cc(N)c(Cl)cc1C(=O)NC1CN2CCC1CC2 (centres undefined)
inactive: [1] | [9] | [10] | [11] | [12] | [18] | [17] | [20] | [14] | [15]

Oc1c(Br)c(Br)c(Br)c(Br)c1Br
inactive: [1] | [2] | [18] | [17]
active: [15] 43.9 µM

CC1(C)[C@H](C(=O)O[C@H](C#N)c2cccc(Oc3ccccc3)c2)[C@@H]1/C=C(\Cl)C(F)(F)F
inactive: [1] | [9] | [10] | [11] | [12] | [17] | [14] | [15]

Cc1cc(C)cc(OP(=O)(Oc2cc(C)cc(C)c2)Oc2cc(C)cc(C)c2)c1
inactive: [1] | [2] | [9] | [10] | [11] | [12] | [20] | [19] | [14] | [15]

Clc1ccc(CSC(Cn2ccnc2)c2ccc(Cl)cc2Cl)cc1 (centres undefined)
active: [9] 15 µM | [20] 29.8 µM
inactive: [1] | [2] | [10] | [11] | [14]
